Laboratory results: PubChem BioAssay AID588342 (National Center for Advancing Translational Sciences (NCATS), 2011)
Out of some 360,000 compounds screened, about 25,000 (6.9%) were called active. Inconclusive results (about 9%) are left out. The entries come from a sample that favours actives as a whole. A number with no mark means an inactive call. Calls come from the whole dose curve; as a rule, active = well fitted inhibition curve with a large enough effect; inconclusive = small, poorly fitted or top-dose-only effect; inactive = flat fitted curve, though single readings scatter.

molecular target: Luciferin 4-monooxygenase (Photinus pyralis) (UniProt P08659); assay: qHTS profiling assay for firefly luciferase inhibitor/activator using purifed enzyme and Km concentrations of substrates (counterscreen for miR-21 project); details: purified FLuc, luminescence inhibition; series mostly up to 57.5 µM; activity change, negative = inhibition: at the top concentration; note: nearly all actives have a fitted effect of over 55% in size;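 for activity change, negative = inhibition: plate controls were vehicle for no effect and reference inhibitor for full effect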
In short: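 Biochemical qHTS of compounds, final roughly 60 µM downward over six points, against 10 nM purified firefly luciferase using Km concentrations of substrates (10 uM D-luciferin, 10 uM ATP) in Tris acetate pH 7.5 buffer; luminescence output.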
Potency is the fitted concentration of half-maximal effect.

Chain of Luciferin 4-monooxygenase (Photinus pyralis) (P08659 whole entry, looked up): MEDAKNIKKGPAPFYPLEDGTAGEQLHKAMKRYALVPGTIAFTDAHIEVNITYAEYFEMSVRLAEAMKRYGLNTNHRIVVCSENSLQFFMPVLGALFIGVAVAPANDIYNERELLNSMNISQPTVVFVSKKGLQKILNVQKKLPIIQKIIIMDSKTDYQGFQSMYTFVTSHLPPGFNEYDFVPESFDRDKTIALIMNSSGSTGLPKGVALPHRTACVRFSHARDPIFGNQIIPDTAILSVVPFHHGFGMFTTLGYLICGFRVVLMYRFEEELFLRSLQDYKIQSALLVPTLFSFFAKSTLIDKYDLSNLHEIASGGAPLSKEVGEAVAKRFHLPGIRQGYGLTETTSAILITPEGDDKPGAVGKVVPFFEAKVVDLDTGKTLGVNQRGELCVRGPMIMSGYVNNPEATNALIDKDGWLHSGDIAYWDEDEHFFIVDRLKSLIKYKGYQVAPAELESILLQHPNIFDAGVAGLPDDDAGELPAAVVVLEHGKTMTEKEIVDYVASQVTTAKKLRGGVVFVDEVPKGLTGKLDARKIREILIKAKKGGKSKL

SMILES	activity change, negative = inhibition [%]	Potency
O=C(O)c1ccc(N=NN2CCOCC2)cc1	1.54	
CC(C)c1ccc(Cn2c(COc3ccccc3)nc3ccccc32)cc1		19 µM (active)
O=C(c1cc2cc(Br)cc(Br)c2oc1=O)N1CCOCC1	0.0137	
CCOC(=O)c1c(NC(=O)c2cc(-c3ccc(Cl)cc3)on2)sc2c1CCCC2	-12.9	
CC1CCCC(NC(=O)c2cc(S(=O)(=O)N3CCCCC3)ccc2Cl)C1C (stereo unspecified)	2.31	
Cc1ccc(C)c(NC(=O)C2CCCN(S(=O)(=O)c3cn(C)cn3)C2)c1 (stereo unspecified)	-0.326	
CCOC(=O)c1c(C)nc2c(c1C)c(=O)oc1ccccc12		16.9 µM (active)
Cc1cc(/C=C2\SC(=Nc3ccc(N4CCOCC4)cc3)N(C)C2=O)c(C)n1-c1cccnc1	-18.2	
CCOC(=O)C1=C(c2ccccc2)N=C2SCC(=O)N2C1c1ccc(O)c(OC)c1 (stereo unspecified)	-1.7	
CCOC(=O)Cn1c(=O)n(-c2ccccc2OC)c2nc(-c3cccc(F)c3)nc(C(N)=O)c21	-8.14	
c1cc(-n2cnnn2)ccc1NC1=NCCC1	-0.318	
CCc1ccccc1NC(=O)CN(C)C(=O)c1cc(C2CC2)nn1-c1ccccc1	2.08	
CCOC(=O)c1c(C)oc2ccc(N(C(=O)c3ccncc3)S(=O)(=O)c3ccc(CC)cc3)cc12	2.91	
CC(=O)N/C(=C\c1ccc(F)cc1)C(=O)NC(Cc1ccccc1)C(=O)O (stereo unspecified)	0.397	
COc1cc(NC(=O)CCn2nc(C)cc2C)cc(OC)c1OC	-2.4	
CSc1ccccc1OCc1cc(C(=O)N(C)CCc2c(C)n[nH]c2C)no1	-1.04	
O=C(CSc1ccc(-c2ccc(Br)cc2)nn1)NCC1CCCO1 (stereo unspecified)		15.1 µM (active)
O=c1c2cc(Br)ccc2nc(-c2cccc(Cl)c2)n1O	-2.13	
CCN(Cc1ccccc1)C(=O)c1cn(-c2cccc(OC)c2)c(=O)c2ccccc12	-12	
COc1ccc(C(=O)Nc2ccccc2C(=O)N/N=C/c2ccc(O)c(OC)c2)cc1		0.012 µM (active)
CCC(CC)c1nn2cc(-c3ccccc3)nc2s1		0.269 µM (active)
O=C(CSc1nc2ccccc2o1)N/N=C/c1ccccc1C(=O)O	-4.26	
O=C(Nc1ccccc1N1CCN(C(=O)c2ccccc2)CC1)c1ccc2c(c1)OCO2	7.45	
CC(=O)Nc1nc(N(C)C)nc(N(C)C)n1		26.9 µM (active)
O=C(CCC(=O)N1CC2CCCN2c2ccccc21)NCc1ccccc1Cl (stereo unspecified)	-11.2	
CSc1ccc(C#N)cc1NC(=O)c1cccc(Cl)c1	-1.26	

SMILES	activity change, negative = inhibition [%]	Potency
CCn1nccc1C(=O)Nc1ccc(S(=O)(=O)NC23CC4CC(CC(C4)C2)C3)cc1	-16.5	
CCN(Cc1ccccc1)Cc1c(O)ccc2c(=O)c(-c3ccc(Cl)cc3Cl)coc12	1.52	
O=C(NCc1cccnc1)C(=O)NCC(c1cccnc1)N1CCN(c2ccccc2)CC1 (stereo unspecified)	5.36	
CSc1ccccc1NC(=O)c1cc(Cl)sc1Cl	-13.3	
CCOc1ccc(NC(=O)C2CCN(S(=O)(=O)c3cc(-c4noc(C)n4)ccc3C)CC2)cc1	1.53	
CC1=C(C(=O)Nc2ccccc2Cl)C(c2cccs2)n2ncnc2N1 (stereo unspecified)	-6.97	
Cc1nc(-c2ccc(Cl)cc2)sc1C1(C)CC(c2ccccc2F)=NO1 (stereo unspecified)		19 µM (active)
CCC(=O)Nc1nc(OC)cc(OC)n1	3.41	
COc1ccc(Cn2c(=S)[nH]c3cc(C(=O)N4CCCCC4)ccc3c2=O)cc1	4.8	
C=C(C)CNc1cc(S(=O)(=O)N2CCOCC2)ccc1Oc1ccccc1	-9.91	
NS(=O)(=O)c1ccc(NC(=O)/C=C/c2ccccc2Cl)cc1	-1.76	
COc1ccc2nc(NC(=O)c3ccc(Br)s3)sc2c1		3.01 µM (active)
O=C(NCCS(=O)(=O)N1CCN(c2ccccc2)CC1)c1ccco1	2.07	
CCOC(=O)N1CCc2c(sc(NCc3cccc(F)c3)c2C(=O)Nc2ccccc2OCC)C1	-18.1	
Cn1nnc2c(N3CCN(c4ccccc4)CC3)ncnc21	-8.03	
CC(NC(=O)CN(C)S(=O)(=O)c1ccc(F)cc1)C1CC2CCC1C2 (stereo unspecified)	6.14	
Cc1ccc2nc(-c3ccccc3)cc(C(=O)O)c2c1		12 µM (active)
Fc1cccc(-n2ncc3c2ncn2nc(-c4ccccc4Cl)nc32)c1	-1.28	
CCOC(=O)c1c(C)n(S(=O)(=O)c2ccc(C)cc2C)c2ccc(NS(=O)(=O)c3ccc(C)cc3C)cc12	-3.23	
Cc1cccc(NC(=O)CSc2nc3c(c(=O)[nH]2)CCC3)c1C	1.5	
COC(=O)c1ccc2c(c1)N(CC(=O)Nc1ccc(C)c(C)c1)C(=O)c1ccccc1S2	-1.58	
CN1CCN(C(=O)CCc2ncc(C(F)(F)F)cc2Cl)CC1	0.917	
CC(C)c1ccc(NC(=O)Cn2nnc(C(=O)NCCc3ccccc3)c2N)cc1	-5.02	
O=C(Nc1ccc(C2CC2(Cl)Cl)cc1)c1cccc([N+](=O)[O-])c1 (stereo unspecified)		12 µM (active)
Cc1ccc(-c2nnc(Nc3cccc(Br)c3)c3ccccc23)cc1S(=O)(=O)NCC1CCCO1 (stereo unspecified)	-10.7	
